According to PubChem BioAssay (NCATS):
Several values for one entry are separate records, joined by “and”; a condition that tells them apart may be missing. Equal entries are not always repeated. Inconclusive results are not listed. Activity calls are given as the source filed them. Unless noted, the call rests on the fitted dose curve.

How the values were obtained:
[1] = qHTS assay for small molecule agonists of retinoid X receptor alpha signaling (AID 588544); settings: HEK293T RXRa-UAS-bla, beta-lactamase reporter, 18 h; 530 nm emission;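 on activation: 0% = DMSO basal wells and 100% = reference agonist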
[2] = molecular target: Retinoic acid receptor RXR-alpha (Homo sapiens) (UniProt P19793); assay: as above; settings: HEK293T RXRa-UAS-bla, beta-lactamase reporter, 18 h; series mostly up to 76.7 µM
Chain of Retinoic acid receptor RXR-alpha (Homo sapiens) (P19793 whole entry, looked up): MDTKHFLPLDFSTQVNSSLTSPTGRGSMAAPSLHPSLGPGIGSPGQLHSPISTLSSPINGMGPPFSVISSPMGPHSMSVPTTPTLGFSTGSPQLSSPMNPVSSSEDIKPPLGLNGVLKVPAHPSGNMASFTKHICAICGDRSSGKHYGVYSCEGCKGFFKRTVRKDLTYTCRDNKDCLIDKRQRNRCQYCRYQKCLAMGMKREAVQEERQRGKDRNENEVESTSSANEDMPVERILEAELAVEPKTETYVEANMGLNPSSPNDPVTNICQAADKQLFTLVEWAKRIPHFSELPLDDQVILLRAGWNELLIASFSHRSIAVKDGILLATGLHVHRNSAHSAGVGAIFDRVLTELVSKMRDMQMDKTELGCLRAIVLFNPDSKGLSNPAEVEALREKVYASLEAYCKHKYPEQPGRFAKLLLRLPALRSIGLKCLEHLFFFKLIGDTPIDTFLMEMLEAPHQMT

[3] = qHTS assay for small molecule antagonists of retinoid X receptor alpha signaling (AID 588546; active means well fitted inhibition curve with a large enough effect in the signal ratio, with a control signal flat, not every such curve was filed as active; the % refers to the signal ratio;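 further: cells stimulated with 9-cis-retinoic acid as agonist; on the % scale 0 is the no-effect control and ±100 the full control effect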); settings: HEK293T RXRa-UAS-bla, beta-lactamase ratio, antagonist mode; measured here: W530 green channel, cytotoxicity proxy
Outline: (§1)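 Beta-lactamase reporter inhibition, read as CCF4 fluorescence ratio (ex 405, em 460/530 nm) after 2 h at RT. HEK293T UAS-bla cells, 2500/well, were stimulated with 9-cis-RA at 500 or 100 nM final alongside test compound for 18 h at 37 C.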

[4] = molecular target: Retinoic acid receptor RXR-alpha (Homo sapiens) (UniProt P19793); assay: as above; settings: HEK293T RXRa-UAS-bla, beta-lactamase ratio, antagonist mode
Outline: as §1

[5] = molecular target: Thyroid hormone receptor beta (Homo sapiens) (UniProt P10828); assay: qHTS assay for small molecule antagonists of thyroid hormone receptor beta signaling (AID 588547; active means well fitted inhibition curve with a large enough effect in the signal ratio, with a control signal flat, not every such curve was filed as active; the % refers to the signal ratio;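 further: cells stimulated with 0.4 nM T3 agonist during compound exposure; on the % scale 0 is the no-effect control and ±100 the full control effect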); settings: TR-UAS-bla HEK293, beta-lactamase ratio, antagonist mode, 18 h
Chain of Thyroid hormone receptor beta (Homo sapiens) (P10828 whole entry, looked up): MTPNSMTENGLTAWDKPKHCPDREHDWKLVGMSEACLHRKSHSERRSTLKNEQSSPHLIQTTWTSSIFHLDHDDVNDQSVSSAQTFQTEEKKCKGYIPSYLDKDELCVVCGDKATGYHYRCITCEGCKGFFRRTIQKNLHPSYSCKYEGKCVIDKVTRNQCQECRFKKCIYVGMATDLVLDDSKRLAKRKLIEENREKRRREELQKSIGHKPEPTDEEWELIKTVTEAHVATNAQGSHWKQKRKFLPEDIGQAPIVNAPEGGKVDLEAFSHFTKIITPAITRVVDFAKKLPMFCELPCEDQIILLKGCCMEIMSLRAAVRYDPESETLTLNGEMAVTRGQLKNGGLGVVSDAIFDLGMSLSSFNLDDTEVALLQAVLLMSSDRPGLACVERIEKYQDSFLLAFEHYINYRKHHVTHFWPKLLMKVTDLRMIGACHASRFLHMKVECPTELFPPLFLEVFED
Outline: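 TR-UAS-bla GripTite HEK293 cells in 2% charcoal/dextran FBS medium; compounds 0.59 nM to 92 uM with T3 at 0.4nM final, 18 h at 37 C. Beta-lactamase read by CCF4 fluorescence (460/530 nm); Hill fits gave IC50 and efficacy.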

[6] = molecular target: Thyroid hormone receptor beta (Homo sapiens) (UniProt P10828); assay: qHTS assay for small molecule agonists of thyroid hormone receptor beta signaling (AID 588545); settings: TR-UAS-bla GripTite HEK 293, beta-lactamase ratio, agonist mode, 18 h, percent of T3 response, DMSO as zero; series mostly up to 76.7 µM
Outline: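 In this cell-based screen, titrated compounds act on HEK 293 cells held in medium with 2% charcoal/dextran FBS, NEAA and pyruvate for 18 hrs at 37 C. Responses are expressed relative to T3 (10 nM) as 100% and basal DMSO as 0%.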

[7] = molecular target: Voltage-gated inwardly rectifying potassium channel KCNH2 (Homo sapiens) (UniProt Q12809); assay: qHTS Assay for Small Molecule Inhibitors of the Human hERG Channel Activity (AID 588834; active means well fitted inhibition curve with a large enough effect;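 further: top concentration of the series differs between compounds; on the % scale 0 is the no-effect control and ±100 the full control effect; lower thallium flux fluorescence means stronger hERG block; nearly all actives have a fitted effect of over 50% in size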); settings: U2OS BacMam hERG, FluxOR thallium flux fluorescence; series mostly up to 92.2 µM
Chain of Voltage-gated inwardly rectifying potassium channel KCNH2 (Homo sapiens) (Q12809 whole entry, looked up): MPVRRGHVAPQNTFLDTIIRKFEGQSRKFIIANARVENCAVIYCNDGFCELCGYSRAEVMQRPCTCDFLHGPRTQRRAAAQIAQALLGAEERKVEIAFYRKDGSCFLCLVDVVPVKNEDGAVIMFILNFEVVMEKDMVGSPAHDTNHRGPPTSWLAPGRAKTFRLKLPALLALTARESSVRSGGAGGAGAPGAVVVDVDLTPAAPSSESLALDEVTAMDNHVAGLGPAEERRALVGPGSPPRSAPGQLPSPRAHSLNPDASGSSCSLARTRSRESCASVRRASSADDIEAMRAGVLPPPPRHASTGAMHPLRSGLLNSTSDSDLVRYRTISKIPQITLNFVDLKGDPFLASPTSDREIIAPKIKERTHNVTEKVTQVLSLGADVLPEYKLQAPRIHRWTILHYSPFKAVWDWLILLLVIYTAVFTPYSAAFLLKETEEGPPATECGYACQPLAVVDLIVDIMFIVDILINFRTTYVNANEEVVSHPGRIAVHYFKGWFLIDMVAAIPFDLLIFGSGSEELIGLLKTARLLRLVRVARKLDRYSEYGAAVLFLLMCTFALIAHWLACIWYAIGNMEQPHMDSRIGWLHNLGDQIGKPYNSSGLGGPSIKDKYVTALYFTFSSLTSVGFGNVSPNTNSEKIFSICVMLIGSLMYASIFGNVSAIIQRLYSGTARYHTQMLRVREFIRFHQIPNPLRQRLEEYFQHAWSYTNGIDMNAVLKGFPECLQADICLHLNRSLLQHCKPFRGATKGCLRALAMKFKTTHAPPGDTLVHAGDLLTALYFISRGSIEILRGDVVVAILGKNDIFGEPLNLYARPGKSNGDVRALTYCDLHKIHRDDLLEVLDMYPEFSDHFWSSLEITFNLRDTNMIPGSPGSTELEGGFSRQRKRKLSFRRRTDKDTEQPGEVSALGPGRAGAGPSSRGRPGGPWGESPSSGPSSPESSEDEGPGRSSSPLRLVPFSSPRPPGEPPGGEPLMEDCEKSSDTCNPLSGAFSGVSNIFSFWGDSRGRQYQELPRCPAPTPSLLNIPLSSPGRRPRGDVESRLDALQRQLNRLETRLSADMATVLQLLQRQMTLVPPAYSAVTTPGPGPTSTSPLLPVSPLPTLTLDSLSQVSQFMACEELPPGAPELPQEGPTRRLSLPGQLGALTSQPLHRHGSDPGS
Outline: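 Kinetic FDSS fluorescence; U2OS + hERG BacMam (~100 virus particles/cell); FluxOR Tl+ flux; ~10 min cpd; AC50 (Hill).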

[8] = qHTS assay for small molecule activators of the p53 signaling pathway (AID 651743; active means well fitted activation curve with a large enough effect in the signal ratio, not every such curve was filed as active; the % refers to the signal ratio; further: % of control where 0% means no effect); settings: HCT-116 p53RE-bla, beta-lactamase FRET ratio, 16 h; stronger effect = higher value
Outline: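 HCT-116 p53RE-bla, 4,000 cells/well; 5 h settle; cpd/DMSO 16 h, 37 C; LiveBLAzer B/G 2 h RT; fluorescence intensity.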

[9] = qHTS assay for small molecule activators of the nuclear factor-kappa B (NF-kB) signaling pathway (AID 651749; active means well fitted activation curve with a large enough effect in the signal ratio; the % refers to the signal ratio; further: % of control where 0% means no effect); settings: NF-kB-bla ME-180 cells, beta-lactamase FRET ratio, 16 h; stronger effect = higher value
Outline: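 Incubation lasted 16 hr at 37C in 5% CO2 after 23 nL compound addition to ME-180 NF-kB-bla cells. Activation appears as beta-lactamase-mediated FRET loss.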

[10] = qHTS assay for small molecule agonists of the antioxidant response element (ARE) signaling pathway (AID 651741; active means well fitted activation curve with a large enough effect in the signal ratio; the % refers to the signal ratio; further: potency means the concentration at half of the fitted maximal effect; on activation: % of control where 0% means no effect); settings: HepG2 ARE-bla reporter, beta-lactamase FRET ratio, 16 h; series mostly up to 96 µM
Outline: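 HepG2 ARE-bla cells plated at 2,000 cells/well and incubated 5 h at 37 C/5% CO2 received 23 nL compound in DMSO. After 16 h at 37 C, LiveBLAzer B/G FRET substrate was applied for 2 h at room temperature and fluorescence read.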

Row | SMILES | max response [1] | outcome [2] | max response [3] | max response [4] | activity change % (negative = inhibition) [5] | outcome [6] | Potency [7] | activation [8] | activation [9] | Potency [10]
1 | CC(C)CO | -16% | inactive | -8.16% | -7% (inactive) | -17.4% (inactive) | – | – | – | – | –
2 | c1ccc2[nH]cnc2c1 | -10.3% | inactive | – | – | 2.62% (inactive) | inactive | inactive | 0.533% (inactive) | 1.42% (inactive) | –
3 | C=CCOC(=O)COCCC(C)C | -2.63% | inactive | -11.5% | 9.99% (inactive) | – | inactive | inactive | – | -0.303% (inactive) | inactive
4 | CCC(=O)/C=C/C1C(C)=CCCC1(C)C (centres undefined) | -9.1% | inactive | -4% | 2.33% (inactive) | -4.67% (inactive) | inactive | – | -2.61% (inactive) | – | –
5 | COc1cccc(N)c1 | 15.1% | inactive | – | – | -9.05% (inactive) | inactive | inactive | -3.72% (inactive) | – | –
6 | Cc1cccc2sc(N)nc12 | -1.76% | inactive | -5.71% | 1.45% (inactive) | – | inactive | inactive | 2.1% (inactive) | 0.512% (inactive) | 15 µM (active)
7 | CCc1ccccc1O | -12.3% | inactive | -5.98% | 5.77% (inactive) | – | inactive | inactive | – | 0.236% (inactive) | –
8 | Cc1cc([N+](=O)[O-])ccc1N | -1.24% | inactive | -8.79% | 2.58% (inactive) | -9.22% (inactive) | inactive | – | -4.49% (inactive) | -0.648% (inactive) | inactive
9 | NC(=O)/N=N/C(N)=O | -17.5% | inactive | -9.97% | -2.12% (inactive) | – | inactive | inactive | -0.505% (inactive) | 2.36% (inactive) | –
10 | Cc1cccc2cccnc12 | -2.92% | inactive | – | – | -0.45% (inactive) | inactive | inactive | -4.27% (inactive) | – | –
11 | O=C(O)/C=C/C(=O)O | -9.62% | inactive | -3.98% | 8.67% (inactive) | 3% (inactive) | inactive | – | -2.03% (inactive) | -1.19% (inactive) | –
12 | CCCCC(CC)CNCC(CC)CCCC (centres undefined) | 2.31% | inactive | 0.349% | 10% (inactive) | 4.7% (inactive) | inactive | – | – | -0.684% (inactive) | inactive
13 | C=C(C)C(=O)OCCCCCC | -12.9% | inactive | – | – | 6.42% (inactive) | inactive | inactive | -0.374% (inactive) | – | –
14 | CCNc1ccccc1 | -5.14% | inactive | – | – | -13.9% (inactive) | inactive | inactive | -2.34% (inactive) | – | –
15 | C(=C/c1ccccc1)/c1ccccc1 | -10% | inactive | -6.97% | -3.93% (inactive) | -6.07% (inactive) | inactive | – | -2.17% (inactive) | -0.123% (inactive) | –
16 | CC(C)c1ccccc1 | -7.95% | inactive | 7.79% | 6.96% (inactive) | 6.43% (inactive) | inactive | – | 0.723% (inactive) | – | inactive
17 | CC(C)N=C=NC(C)C | -13.3% | inactive | 10.7% | 7.57% (inactive) | 1.37% (inactive) | inactive | – | 1.3% (inactive) | -0.231% (inactive) | inactive
18 | Cc1ccc(Br)cc1 | 5.91% | inactive | 1.18% | -0.837% (inactive) | -9.28% (inactive) | – | inactive | – | – | inactive
19 | Oc1cccc(Nc2ccccc2)c1 | -0.0784% | inactive | – | – | – | inactive | inactive | – | 0.49% (inactive) | 42.2 µM (active)
20 | FC(F)(F)c1ccccc1Cl | -12.9% | inactive | -4.91% | -5% (inactive) | – | inactive | inactive | 1.57% (inactive) | -0.494% (inactive) | inactive
21 | CC(=O)c1cccc([N+](=O)[O-])c1 | -6.78% | inactive | 3.27% | 7.36% (inactive) | 10.7% (inactive) | – | inactive | -3.72% (inactive) | – | inactive
22 | CC(C=O)Cc1ccc(C(C)(C)C)cc1 (centres undefined) | -4.78% and -12.5% | inactive | 2.84% and -3.45% | -0.768% (inactive) and 2.1% (inactive) | 4.73% (inactive) and 0.44% (inactive) | inactive | – | 3.13% (inactive) and -1.47% (inactive) | – | inactive
23 | CC(=O)c1ccccc1[N+](=O)[O-] | -16.2% | inactive | 5.46% | 5.8% (inactive) | 19.8% (inactive) | – | inactive | – | – | inactive
24 | C=C(C)C1CC=C(C)C(OC(C)=O)C1 (centres undefined) | -3.57% | inactive | -6.8% | 1.02% (inactive) | – | inactive | inactive | 1.6% (inactive) | – | –
25 | Cc1ccccc1C(N)=O | -6.32% | inactive | 9.22% | 7.98% (inactive) | -3.78% (inactive) | inactive | – | 1.09% (inactive) | 1.42% (inactive) | –
26 | CCCCC(CC)COC(=O)CCCCC(=O)OCC(CC)CCCC (centres undefined) | -13% and -12.5% | inactive | -3.16% and -14.9% | 12% (inactive) and 4.32% (inactive) | – | inactive | inactive | -0.514% (inactive) and -0.3% (inactive) | 0.278% (inactive) and -0.188% (inactive) | inactive
